What all share (set-up): scale not given: direction of the effect not stated beside the values
Assay [1] has as its target Protein translocase subunit SecA (Escherichia coli (strain K12)) (UniProt P10408). Description: Assay to Identify E. coli SecA ATPase Inhibitors. The format is functional. The conditions noted are these: 30 µM.
Assay [2] concerns the target T1, Ubiquitin-activating enzyme e1, putative (Leishmania donovani (strain BPK282A1)) (UniProt E9BSI1).
T1 sequence (whole entry): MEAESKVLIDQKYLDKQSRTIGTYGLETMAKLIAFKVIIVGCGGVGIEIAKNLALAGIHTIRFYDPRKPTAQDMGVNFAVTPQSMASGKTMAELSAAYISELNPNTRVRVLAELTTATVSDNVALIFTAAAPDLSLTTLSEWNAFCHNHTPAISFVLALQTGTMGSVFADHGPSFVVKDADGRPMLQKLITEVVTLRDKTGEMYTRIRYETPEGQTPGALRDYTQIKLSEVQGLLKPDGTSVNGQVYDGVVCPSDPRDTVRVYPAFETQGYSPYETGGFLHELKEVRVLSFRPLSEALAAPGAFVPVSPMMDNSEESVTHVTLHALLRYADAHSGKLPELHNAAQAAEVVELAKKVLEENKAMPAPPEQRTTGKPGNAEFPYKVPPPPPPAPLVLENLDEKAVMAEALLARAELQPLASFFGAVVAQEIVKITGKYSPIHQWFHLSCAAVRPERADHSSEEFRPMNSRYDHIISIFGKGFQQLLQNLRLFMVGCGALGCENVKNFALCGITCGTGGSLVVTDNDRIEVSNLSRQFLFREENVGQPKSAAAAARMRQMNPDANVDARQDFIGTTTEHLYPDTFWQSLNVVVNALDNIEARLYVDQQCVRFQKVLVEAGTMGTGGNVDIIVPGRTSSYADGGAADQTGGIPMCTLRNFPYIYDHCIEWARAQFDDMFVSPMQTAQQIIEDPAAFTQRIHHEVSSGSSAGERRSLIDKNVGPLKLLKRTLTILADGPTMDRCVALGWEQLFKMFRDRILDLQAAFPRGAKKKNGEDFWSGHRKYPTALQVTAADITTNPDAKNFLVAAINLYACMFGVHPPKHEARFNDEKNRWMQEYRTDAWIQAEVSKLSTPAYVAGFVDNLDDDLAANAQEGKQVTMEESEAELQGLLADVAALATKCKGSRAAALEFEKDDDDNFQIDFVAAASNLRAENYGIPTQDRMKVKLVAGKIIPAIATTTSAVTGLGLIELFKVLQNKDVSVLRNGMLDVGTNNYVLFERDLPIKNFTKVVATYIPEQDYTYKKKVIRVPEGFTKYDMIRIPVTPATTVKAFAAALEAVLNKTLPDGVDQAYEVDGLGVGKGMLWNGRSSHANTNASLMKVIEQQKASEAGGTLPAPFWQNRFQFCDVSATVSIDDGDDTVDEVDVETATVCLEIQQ
Briefly: Leishmania donovani Ubiquitin Activating Enzyme (LdE1). The format is functional. The conditions noted are these: 30 µM.

In assay [3] the target is AMP-activated protein kinase, AMPK (Homo sapiens) (UniProt P54646+O43741+P54619+Q9UGJ0+Q9Y478+Q13131+Q9UGI9). Briefly: AMP-dependent Kinase enzyme assay. An in vitro enzyme assay that detects ADP turnover that is directly proportional to AMPK activity. This uses naive AMPK that is activated during the assay with MK-8722. As to conditions: 30 µM. The class given is functional.

For assay [4], the target named is Sialic acid-binding Ig-like lectin 9 (Homo sapiens) (UniProt Q9Y336). Briefly: Hs-Siglec9 ALPHAscreen SOP 20170721. The conditions noted are these: 10 µM. Background: Alpha assays give light when donor and acceptor beads are brought close together.
Sequence of Sialic acid-binding Ig-like lectin 9 (Homo sapiens) (Q9Y336 whole entry): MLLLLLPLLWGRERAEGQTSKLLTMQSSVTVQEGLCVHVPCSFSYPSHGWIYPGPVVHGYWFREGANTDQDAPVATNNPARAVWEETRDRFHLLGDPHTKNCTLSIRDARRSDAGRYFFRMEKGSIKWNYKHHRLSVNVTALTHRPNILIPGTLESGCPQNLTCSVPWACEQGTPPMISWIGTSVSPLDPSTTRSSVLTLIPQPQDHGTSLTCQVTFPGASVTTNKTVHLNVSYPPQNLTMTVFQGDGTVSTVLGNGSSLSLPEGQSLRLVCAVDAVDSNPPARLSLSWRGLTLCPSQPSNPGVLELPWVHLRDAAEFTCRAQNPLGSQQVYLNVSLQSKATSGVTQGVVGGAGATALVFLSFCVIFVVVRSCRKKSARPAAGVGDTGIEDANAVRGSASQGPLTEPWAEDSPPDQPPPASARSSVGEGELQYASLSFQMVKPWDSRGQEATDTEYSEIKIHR
For another assay, the system named is Trypanosoma cruzi. Briefly: Trypanosoma cruzi phosphomannomutase and mannose-1-phosphate guanylyltransferase assay. The class given is functional. As to conditions: 10 µM.
Assay [5] has as its target T2, Arginase-2, mitochondrial (Homo sapiens) (UniProt P78540).
T2 sequence (whole entry): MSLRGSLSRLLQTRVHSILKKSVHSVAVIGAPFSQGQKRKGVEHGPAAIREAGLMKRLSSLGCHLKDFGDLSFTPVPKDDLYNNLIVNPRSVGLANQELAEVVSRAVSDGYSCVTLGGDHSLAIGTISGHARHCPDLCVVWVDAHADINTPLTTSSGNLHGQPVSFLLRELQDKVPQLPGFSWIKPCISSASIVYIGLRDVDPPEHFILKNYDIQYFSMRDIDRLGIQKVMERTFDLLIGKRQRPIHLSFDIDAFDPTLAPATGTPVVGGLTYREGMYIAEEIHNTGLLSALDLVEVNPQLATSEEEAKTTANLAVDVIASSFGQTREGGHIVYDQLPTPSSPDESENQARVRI
Description: in vitro enzyme assay to detect the production of urea directly proportional to the activity of Arginase II. Note: in the data most compounds retested in dose-response had high values. The class given is functional. As to conditions: 33.3 µM.

In assay [6] the target is T3, Proteasome subunit beta (Trypanosoma cruzi) (UniProt O96673).
T3 sequence (whole entry): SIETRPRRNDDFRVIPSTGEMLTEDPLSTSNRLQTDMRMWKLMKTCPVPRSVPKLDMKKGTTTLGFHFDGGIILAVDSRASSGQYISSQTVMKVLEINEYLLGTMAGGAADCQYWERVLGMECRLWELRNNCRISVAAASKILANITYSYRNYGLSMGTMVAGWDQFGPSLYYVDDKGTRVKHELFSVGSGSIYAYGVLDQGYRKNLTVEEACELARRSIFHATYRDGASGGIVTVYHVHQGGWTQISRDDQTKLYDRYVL
Description: Trypanosoma cruzi proteasome chymotrypsin-like activity (TcProtChymo) assay. Note: in the data most compounds retested in dose-response had high values. The class given is functional. As to conditions: 9.37 µM.

For another assay, the species on record is Homo sapiens. Description: To identify inhibition of the IFN signalling (Jak-Stat) pathway via expression of an eGFP reporter gene under the control of an IFN-stimulated response element (ISRE) containing MxA promoter. The format is functional. As to conditions: 30 µM. A general note: Reporter assays use an easily measured gene product as a stand-in for the process of interest.

For assay [7], the target named is T4, Tyrosyl-tRNA synthetase, putative (Trypanosoma cruzi (strain CL Brener)) (UniProt Q4DSP6).
T4 sequence (whole entry): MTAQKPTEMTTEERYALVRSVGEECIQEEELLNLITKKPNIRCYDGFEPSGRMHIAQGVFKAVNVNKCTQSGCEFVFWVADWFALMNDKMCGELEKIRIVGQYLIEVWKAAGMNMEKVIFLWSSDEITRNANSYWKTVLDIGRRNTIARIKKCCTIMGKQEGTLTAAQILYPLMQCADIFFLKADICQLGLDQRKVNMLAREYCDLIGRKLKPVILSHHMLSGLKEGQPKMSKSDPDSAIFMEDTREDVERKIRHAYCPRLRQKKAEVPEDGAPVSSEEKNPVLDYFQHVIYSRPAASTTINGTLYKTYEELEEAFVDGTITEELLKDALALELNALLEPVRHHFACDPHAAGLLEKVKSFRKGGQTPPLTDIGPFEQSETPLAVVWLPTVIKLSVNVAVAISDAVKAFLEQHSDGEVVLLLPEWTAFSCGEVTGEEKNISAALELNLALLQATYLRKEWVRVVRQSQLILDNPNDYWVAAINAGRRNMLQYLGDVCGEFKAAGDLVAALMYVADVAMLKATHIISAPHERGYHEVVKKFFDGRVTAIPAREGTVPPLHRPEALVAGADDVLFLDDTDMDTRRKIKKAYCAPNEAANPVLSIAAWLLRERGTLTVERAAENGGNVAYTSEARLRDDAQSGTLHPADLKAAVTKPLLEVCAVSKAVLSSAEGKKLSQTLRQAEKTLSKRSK
Description: Trypanosoma cruzi tyrosyl tRNA synthetase (TcYRS) _High Tyrosine SOP. Note: in the data most compounds retested in dose-response had high values. The format is functional. As to conditions: 30 µM.

Assay [8] deals with T4, Tyrosyl-tRNA synthetase, putative (Trypanosoma cruzi (strain CL Brener)). Briefly: Trypanosoma cruzi tyrosyl tRNA synthetase (TcYRS) SOP. The format is functional. As to conditions: 30 µM.
The target in assay [9] is Chromo domain-containing protein 1 (Saccharomyces cerevisiae (strain ATCC 204508 / S288c) (Baker's yeast)) (UniProt P32657). Briefly: ScCHD-1 Enzyme Inhibition Assay. Note: in the data most compounds retested in dose-response had high values. The format is functional. As to conditions: 30 µM.
Sequence of Chromo domain-containing protein 1 (Saccharomyces cerevisiae (strain ATCC 204508 / S288c) (Baker's yeast)) (P32657 whole entry, the tested form may be a part): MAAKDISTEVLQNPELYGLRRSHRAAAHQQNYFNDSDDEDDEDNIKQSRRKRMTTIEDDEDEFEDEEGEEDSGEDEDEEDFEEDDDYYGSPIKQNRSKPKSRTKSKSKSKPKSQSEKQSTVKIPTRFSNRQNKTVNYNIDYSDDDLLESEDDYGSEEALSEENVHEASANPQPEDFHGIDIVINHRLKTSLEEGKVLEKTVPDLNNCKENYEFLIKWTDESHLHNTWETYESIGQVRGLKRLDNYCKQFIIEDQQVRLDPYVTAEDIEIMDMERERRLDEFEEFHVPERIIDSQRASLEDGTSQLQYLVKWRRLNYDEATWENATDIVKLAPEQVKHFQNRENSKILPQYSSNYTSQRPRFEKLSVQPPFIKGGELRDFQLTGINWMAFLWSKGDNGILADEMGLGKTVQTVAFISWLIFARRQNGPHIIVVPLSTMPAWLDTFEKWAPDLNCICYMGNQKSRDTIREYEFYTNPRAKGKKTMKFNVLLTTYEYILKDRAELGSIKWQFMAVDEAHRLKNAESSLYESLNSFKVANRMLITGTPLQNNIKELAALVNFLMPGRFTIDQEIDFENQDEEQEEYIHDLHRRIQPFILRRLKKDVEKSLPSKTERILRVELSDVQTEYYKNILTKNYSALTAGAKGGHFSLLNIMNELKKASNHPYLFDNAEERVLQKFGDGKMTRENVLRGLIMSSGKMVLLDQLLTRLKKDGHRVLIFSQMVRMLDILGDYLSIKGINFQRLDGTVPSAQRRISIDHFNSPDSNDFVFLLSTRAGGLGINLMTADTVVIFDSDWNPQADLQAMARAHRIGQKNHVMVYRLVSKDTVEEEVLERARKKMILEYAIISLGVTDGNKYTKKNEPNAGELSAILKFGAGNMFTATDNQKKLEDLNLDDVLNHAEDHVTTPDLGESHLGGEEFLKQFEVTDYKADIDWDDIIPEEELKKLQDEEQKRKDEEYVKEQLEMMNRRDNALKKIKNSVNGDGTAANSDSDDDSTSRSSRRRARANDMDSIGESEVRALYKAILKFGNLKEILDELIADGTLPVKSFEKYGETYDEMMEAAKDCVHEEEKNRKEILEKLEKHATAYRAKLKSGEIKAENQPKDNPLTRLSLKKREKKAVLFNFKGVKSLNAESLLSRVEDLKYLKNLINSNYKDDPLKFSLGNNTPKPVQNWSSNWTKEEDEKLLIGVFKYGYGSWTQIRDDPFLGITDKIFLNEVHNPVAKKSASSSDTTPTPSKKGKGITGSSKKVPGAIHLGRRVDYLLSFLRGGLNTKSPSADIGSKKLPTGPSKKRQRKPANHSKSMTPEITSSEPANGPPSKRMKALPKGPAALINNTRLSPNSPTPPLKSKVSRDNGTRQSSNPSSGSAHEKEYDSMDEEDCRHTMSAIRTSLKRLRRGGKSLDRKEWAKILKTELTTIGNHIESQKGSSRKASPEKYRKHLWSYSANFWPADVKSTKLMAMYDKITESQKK

Nine compounds from ChEMBL document CHEMBL3988442, “University of Dundee, Small-Polar-MMV Screening Library” (2021) can be followed below.

The structures appear in SMILES notation. For part of these data: Potency and affinity values are given separately.

Sequence of Protein translocase subunit SecA (Escherichia coli (strain K12)) (P10408 whole entry): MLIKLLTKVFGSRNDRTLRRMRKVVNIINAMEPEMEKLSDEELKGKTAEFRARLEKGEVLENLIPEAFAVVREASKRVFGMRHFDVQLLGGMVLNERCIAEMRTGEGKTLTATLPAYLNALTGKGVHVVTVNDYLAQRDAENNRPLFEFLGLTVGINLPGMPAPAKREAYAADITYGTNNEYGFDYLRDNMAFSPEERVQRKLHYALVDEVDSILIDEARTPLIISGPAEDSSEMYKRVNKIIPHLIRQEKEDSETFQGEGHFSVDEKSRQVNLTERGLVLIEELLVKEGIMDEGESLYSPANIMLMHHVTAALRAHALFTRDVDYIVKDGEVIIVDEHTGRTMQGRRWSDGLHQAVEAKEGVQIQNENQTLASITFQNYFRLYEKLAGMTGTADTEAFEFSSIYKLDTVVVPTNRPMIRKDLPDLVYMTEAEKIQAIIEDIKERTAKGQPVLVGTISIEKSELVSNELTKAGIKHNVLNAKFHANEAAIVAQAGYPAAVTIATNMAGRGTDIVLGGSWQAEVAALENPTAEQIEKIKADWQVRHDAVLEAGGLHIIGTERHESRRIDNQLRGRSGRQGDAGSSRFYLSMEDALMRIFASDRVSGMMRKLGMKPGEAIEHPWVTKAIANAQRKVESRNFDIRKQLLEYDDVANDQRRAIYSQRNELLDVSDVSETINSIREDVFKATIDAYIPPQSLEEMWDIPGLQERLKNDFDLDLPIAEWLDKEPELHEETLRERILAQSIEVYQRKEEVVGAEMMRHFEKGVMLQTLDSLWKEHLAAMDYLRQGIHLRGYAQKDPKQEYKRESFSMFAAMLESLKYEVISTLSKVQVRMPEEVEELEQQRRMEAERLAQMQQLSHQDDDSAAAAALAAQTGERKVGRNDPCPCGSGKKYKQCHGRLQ

For the compound `Cc1noc(CN2CCN(CC(C)O)CC2)n1` (centres undefined), the Percent Effect in [1] was -0.907%; in [2] it was 8.11%; in [3], -4.38%; in assay [4] it was 4.09%; in the assay on Trypanosoma cruzi, 0.195%; in assay [5], 1.25%. Further, the Percent Effect is 9.21% in [6]; -0.0675% in the assay filed under Homo sapiens; 6.93% in assay [7]; 8.54% in assay [8]; -4.47% in assay [9].

`CCOc1cc(C(=O)N2CCCC(c3noc(C)n3)C2)ccn1` (centres undefined): the Percent Effect was -5.03% in [1]; 10.5% in [2]; -4.05% in assay [3]; 13.6% in assay [4]; -2.15% in the assay with Trypanosoma cruzi; -1.08% in assay [5]. In addition, the Percent Effect was 2.12% in [6]; -18.5% in the assay filed under Homo sapiens; 5.42% in [7]; 11.1% in [8]; -2.64% in assay [9].

`CN(CCC#N)C(=O)CCOc1cccc(F)c1`: the Percent Effect in assay [1] is -2.84%; in assay [2], 10.5%; in [3] it was 0.343%; in assay [4], -8.13%; in the assay on Trypanosoma cruzi, -0.876%; in assay [5], -4.73%. For the same compound, the Percent Effect in assay [6] is 10.3%; in the assay filed under Homo sapiens, 20.8%; in [7], 3.19%; in [8] it was 10.4%; in [9] it was -3.22%.

As to `Cc1ccc(C(=O)N2CCCC2c2nnc3n2CCCCC3)o1` (centres undefined), the Percent Effect in assay [1] is 0.332%; in assay [2] it was -1.39%; in assay [3], 7.46%; in assay [4], -3.27%; in the assay with Trypanosoma cruzi, -2.23%; in assay [5] it was -11.9%. Also, the Percent Effect in [6] is 6.84%; in the assay filed under Homo sapiens it was -2.88%; in assay [7] it was 2.1%; in assay [8], -5.13%; in assay [9], -1.81%.

Regarding `Cc1cnn(CCNCc2ccc(C#N)cc2F)c1`, the Percent Effect in assay [1] was -5.04%; in assay [2], 10.8%; in [3], -4.08%; in assay [4] it was 8.42%; with Trypanosoma cruzi, -2.51%; in [5], 0.554%. For the same compound, the Percent Effect is 5.75% in [6]; 7.34% in the assay filed under Homo sapiens; 6.93% in assay [7]; 13.4% in assay [8]; -0.768% in assay [9].

As for `Cc1cc(C)n(C2CCCN(C(=O)CCCNc3ncccn3)C2)n1` (centres undefined), the Percent Effect was -6.94% in assay [1]; 13.9% in assay [2]; -2.21% in assay [3]; -4.67% in assay [4]; 3.38% in the assay with Trypanosoma cruzi; 2.8% in assay [5]. The Percent Effect in assay [6] is 10.6%; in the assay filed under Homo sapiens it was -0.293%; in [7] it was 4.17%; in [8], 20.2%; in assay [9] it was -26.7%.

Take `CC(C)N(C)Cc1nnc2n1CCN(Cc1ccncc1)CC2`: the Percent Effect is -1.23% in assay [1]; 8% in assay [2]; 2.82% in [3]; -4.03% in [4]; -3.67% in the assay on Trypanosoma cruzi; -54.7% in assay [5]. Further, the Percent Effect is 2.73% in [6]; 1.94% in the assay filed under Homo sapiens; -2.08% in [7]; 5% in assay [8]; -6.5% in assay [9].

Consider `CS(=O)(=O)N1CC[C@]2(C[C@@H](OCC3CCC3)CO2)C1`, for which the Percent Effect is -3.98% in assay [1]; 16.2% in assay [2]; -8.34% in [3]; 20.7% in assay [4]; 2.64% with Trypanosoma cruzi; 1.24% in assay [5]. Also, the Percent Effect in [6] was 11.6%; in the assay listed under Homo sapiens, -1.67%; in assay [7], 5.38%; in [8], 18.5%; in assay [9], -5.25%.

Take `CNC(=O)N1CC[C@H]2N(C)CC[C@@]2(C(=O)Nc2ccccc2)CC1`: the Percent Effect is -3.9% in assay [1]; 5.41% in assay [2]; -2.05% in [3]; 1.61% in assay [4]; 5.08% with Trypanosoma cruzi; 4.17% in assay [5]. Besides, the Percent Effect in [6] was 2.45%; in the assay filed under Homo sapiens, 11.5%; in [7], 1.98%; in [8], 6.1%; in assay [9], -1.69%.
